Laboratory results published in PubChem BioAssay (EPA / NIEHS).
The source made the active and inactive calls. How the source made its calls: active means hit-call score of the fitted dose curve at least 0.9, where 1 is the maximum; inactive means score below 0.9.

Key:
[1] = ATG_CRE_CIS: Attagene CIS-FACTORIAL HepG2 Assay for human cAMP Responsive Element (CRE) binding protein 3 (AID 2282926); conditions: HepG2 CRE cis-reporter, Attagene multiplexed mRNA; actives raise or lower the signal
Summary of the method: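 Multiplexed transcription-unit reporters transfected into HepG2; 24 h dosing; RT-PCR/capillary electrophoresis fluorescence read-out; bidirectional fit vs DMSO.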

[2] = target: CCAAT/enhancer-binding protein beta (Homo sapiens) (UniProt P17676); experiment: ATG_C_EBP_CIS: Attagene CIS-FACTORIAL HepG2 Assay for human CCAAT/Enhancer Binding Protein (C/EBP) beta (AID 2282927); conditions: HepG2 Attagene cis-factorial transcription factor reporter; actives raise or lower the signal
CCAAT/enhancer-binding protein beta (Homo sapiens), sequence (P17676 whole entry, looked up): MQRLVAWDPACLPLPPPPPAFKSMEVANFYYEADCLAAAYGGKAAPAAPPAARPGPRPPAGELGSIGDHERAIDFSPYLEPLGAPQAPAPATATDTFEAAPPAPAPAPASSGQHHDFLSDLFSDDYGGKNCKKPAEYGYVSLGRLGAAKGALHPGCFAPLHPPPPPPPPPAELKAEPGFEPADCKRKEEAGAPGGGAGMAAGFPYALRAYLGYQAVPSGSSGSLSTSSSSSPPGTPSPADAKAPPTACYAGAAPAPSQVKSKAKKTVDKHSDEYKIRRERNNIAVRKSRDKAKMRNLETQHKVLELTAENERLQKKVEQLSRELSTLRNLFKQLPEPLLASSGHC
Summary of the method: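 HepG2 transiently transfected with multiplexed reporter units under cis-regulatory promoters reporting endogenous C/EBPb activity. After 24 h exposure, reporter mRNA assayed by RT-PCR, fluorescent labelling, HpaI digestion and capillary electrophoresis; bidirectional fitting versus DMSO.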

[3] = ATG_CMV_CIS: Attagene CIS-FACTORIAL HepG2 Assay for human CMV (Internal Marker) (AID 2282928); conditions: HepG2 CMV promoter reporter, transcription factor profiling; actives raise or lower the signal;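 further: endpoint acts as a background internal control marker rather than a target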
Summary of the method: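 Endogenous transcription factor activity read in HepG2 via transfected cis-promoter reporter units. After 24 h dosing, reporter mRNA measured by RT-PCR/capillary electrophoresis; gain or loss of signal fit relative to DMSO.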

[4] = ATG_DR4_LXR_CIS: Attagene CIS-FACTORIAL HepG2 Assay for human Liver X Receptor (LXR), DR4 submotif (AID 2282929); conditions: HepG2 Attagene DR4 cis-reporter, mRNA transcription; actives raise or lower the signal
Summary of the method: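 Measures endogenous transcription factor activity via a DR4-driven reporter transcript in human HepG2 cells. Compounds incubated 24 h; mRNA quantified by RT-PCR and capillary electrophoresis, analysed as gain or loss of signal versus DMSO.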

[5] = target: Aryl hydrocarbon receptor (Homo sapiens) (UniProt P35869); experiment: ATG_Ahr_CIS: Attagene CIS-FACTORIAL HepG2 Assay for human Aryl Hydrocarbon Receptor (Ahr) (AID 2282930); conditions: HepG2 AhR cis-factorial reporter transcription; actives raise or lower the signal
Aryl hydrocarbon receptor (Homo sapiens), sequence (P35869 whole entry, looked up): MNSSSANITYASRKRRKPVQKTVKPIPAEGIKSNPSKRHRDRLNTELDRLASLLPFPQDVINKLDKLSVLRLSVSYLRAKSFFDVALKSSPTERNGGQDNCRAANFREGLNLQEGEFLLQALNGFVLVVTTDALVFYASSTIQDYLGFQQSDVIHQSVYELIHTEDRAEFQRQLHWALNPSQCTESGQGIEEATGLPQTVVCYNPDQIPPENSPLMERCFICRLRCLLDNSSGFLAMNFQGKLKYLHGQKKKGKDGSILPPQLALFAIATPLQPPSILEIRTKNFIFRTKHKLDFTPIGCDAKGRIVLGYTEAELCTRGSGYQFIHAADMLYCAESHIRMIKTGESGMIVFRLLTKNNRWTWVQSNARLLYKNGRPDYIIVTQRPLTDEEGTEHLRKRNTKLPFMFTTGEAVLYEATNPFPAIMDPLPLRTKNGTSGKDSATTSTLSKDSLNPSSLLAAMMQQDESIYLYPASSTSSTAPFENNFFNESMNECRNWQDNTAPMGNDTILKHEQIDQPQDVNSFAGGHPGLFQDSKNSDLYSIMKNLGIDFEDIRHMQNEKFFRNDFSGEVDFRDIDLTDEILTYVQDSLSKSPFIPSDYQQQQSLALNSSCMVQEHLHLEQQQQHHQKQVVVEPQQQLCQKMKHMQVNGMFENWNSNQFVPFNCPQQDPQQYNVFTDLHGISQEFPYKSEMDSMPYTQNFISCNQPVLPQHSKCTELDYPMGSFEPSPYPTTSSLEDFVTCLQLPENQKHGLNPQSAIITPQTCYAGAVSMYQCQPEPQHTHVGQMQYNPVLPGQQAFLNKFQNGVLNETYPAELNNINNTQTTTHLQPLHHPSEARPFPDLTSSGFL
Summary of the method: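 HepG2 cells transiently transfected with cis-element-driven multiplexed reporter units; endogenous AhR activity read as reporter mRNA 24 h after dosing, via RT-PCR, 6-FAM labelling, HpaI digestion and capillary electrophoresis. Bidirectional fit relative to DMSO.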

[6] = ATG_AP_1_CIS: Attagene CIS-FACTORIAL HepG2 Assay for human Activator Protein 1 (AP-1) (AID 2282931); conditions: HepG2 Attagene cis-factorial AP-1 reporter mRNA; actives raise or lower the signal
Summary of the method: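 Bidirectional concentration-response fitting against DMSO controls. Underlying signal: reporter mRNA from cis-promoter constructs in transiently transfected HepG2, measured after 24 h by RT-PCR and capillary electrophoresis.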

[7] = ATG_AP_2_CIS: Attagene CIS-FACTORIAL HepG2 Assay for human Activator Protein 2 (AP-2) (AID 2282932); conditions: HepG2 AP-2 cis-reporter, Attagene transcription factor profiling; actives raise or lower the signal
Summary of the method: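 HepG2 cells transiently transfected with cis-element reporter units and exposed for 24 h. Reporter mRNA measured by RT-PCR, FAM labelling, HpaI digestion and capillary electrophoresis. Changes in either direction fitted relative to DMSO.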

[8] = ATG_BRE_CIS: Attagene CIS-FACTORIAL HepG2 Assay for human Bone Morphogenetic Protein (BMP) Response Element (BRE) (AID 2282933); conditions: HepG2 BMP response element reporter, Attagene transcription factor profiling; actives raise or lower the signal
Summary of the method: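 Multiplexed cis-reporter assay, HepG2, 24 h exposure. mRNA from reporter units quantified via RT-PCR/CE; DMSO baseline; bidirectional curve fit.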

[9] = target: Retinoic acid receptor alpha (Homo sapiens) (UniProt P10276); experiment: ATG_DR5_RAR_CIS: Attagene CIS-FACTORIAL HepG2 Assay for human Retinoic Acid Receptor Alpha (RARE), DR5 submotif (AID 2282934); conditions: HepG2 Attagene cis-factorial RARE DR5 reporter, mRNA; actives raise or lower the signal
Retinoic acid receptor alpha (Homo sapiens), sequence (P10276 whole entry, looked up): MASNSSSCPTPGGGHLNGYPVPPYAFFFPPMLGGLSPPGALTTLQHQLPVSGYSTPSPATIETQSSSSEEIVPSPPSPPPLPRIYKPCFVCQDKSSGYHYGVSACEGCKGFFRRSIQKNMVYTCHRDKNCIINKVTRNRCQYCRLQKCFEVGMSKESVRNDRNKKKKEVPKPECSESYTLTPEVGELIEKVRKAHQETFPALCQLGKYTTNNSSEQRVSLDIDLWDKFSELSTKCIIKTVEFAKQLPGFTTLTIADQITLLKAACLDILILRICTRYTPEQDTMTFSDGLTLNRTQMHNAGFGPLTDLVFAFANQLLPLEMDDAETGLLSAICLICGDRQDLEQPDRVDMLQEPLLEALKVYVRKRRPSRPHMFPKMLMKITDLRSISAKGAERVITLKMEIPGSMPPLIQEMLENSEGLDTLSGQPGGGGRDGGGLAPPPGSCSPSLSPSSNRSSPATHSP
Summary of the method: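 HepG2 cells transiently transfected with multiplexed reporter units; DR5 cis-element drives reporter through endogenous transcription factors. After 24 h dosing, reporter mRNA quantified by RT-PCR, fluorescent labeling, HpaI digestion and capillary electrophoresis; bidirectional fitting versus DMSO.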

[10] = ATG_E_Box_CIS: Attagene CIS-FACTORIAL HepG2 Assay for human Enhancer Box (E-box) (AID 2282936); conditions: HepG2 E-box cis-reporter transcription, actives raise or lower the signal
Summary of the method: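 HepG2 cells transiently transfected with multiplexed cis-element reporter units, dosed 24 h; reporter mRNA quantified by RT-PCR, 6-FAM labelling, HpaI digestion and capillary electrophoresis. E-box (USF1) signal fitted bidirectionally vs DMSO.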

[11] = ATG_M_61_CIS: Attagene CIS-FACTORIAL HepG2 Assay for M61 Transcription Factor (Internal Marker) (AID 2282937); conditions: HepG2 Attagene CIS-FACTORIAL M61 internal marker reporter; actives raise or lower the signal
Summary of the method: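 Fluorescence from labelled cDNA fragments, separated by capillary electrophoresis, quantifies reporter induction. HepG2 cells bearing transiently transfected cis-promoter MRTUs were incubated with test chemical for 24 h; DMSO defined baseline for gain/loss fitting.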

[12] = ATG_EGR_CIS: Attagene CIS-FACTORIAL HepG2 Assay for human Early Growth Response 1 (EGR1) (AID 2282938); conditions: HepG2 Attagene CIS-FACTORIAL EGR reporter mRNA; actives raise or lower the signal
Summary of the method: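 Cell-based multiplex transcription assay: HepG2 carrying transfected cis-element reporter units, 24 h chemical treatment. Fluorescence from capillary electrophoresis of RT-PCR products gives mRNA levels; fitting is bidirectional relative to DMSO.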

[13] = ATG_M_19_CIS: Attagene CIS-FACTORIAL HepG2 Assay for M19 Transcription Factor (Internal Marker) (AID 2282939); conditions: HepG2 Attagene CIS-FACTORIAL M19 internal marker reporter; actives raise or lower the signal
Summary of the method: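 Signals come from fluorescence of labelled reporter-specific PCR fragments resolved by capillary electrophoresis, following 24 h treatment of HepG2 cells transfected with cis-promoter reporter units; activity was fitted in both directions relative to DMSO.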

[14] = ATG_Ets_CIS: Attagene CIS-FACTORIAL HepG2 Assay for human Erythroblast Transformation Specific (ETS) (AID 2282941); conditions: HepG2 ETS cis-reporter transcription, actives raise or lower the signal
Summary of the method: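 Steps: transfect HepG2 with multiple reporter units; treat compound 24 h; isolate RNA, DNase-treat, reverse-transcribe; PCR-amplify, label with 6-FAM, digest with HpaI; separate by capillary electrophoresis. Activity fitted both directions versus DMSO.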

[15] = target: Hepatocyte nuclear factor 3-beta (Homo sapiens) (UniProt Q9Y261); experiment: ATG_FoxA2_CIS: Attagene CIS-FACTORIAL HepG2 Assay for human Forkhead box A2 (FOXA2) (AID 2282942); conditions: HepG2 cis-reporter transcription factor activity, 24 h; actives raise or lower the signal
Hepatocyte nuclear factor 3-beta (Homo sapiens), sequence (Q9Y261 whole entry, looked up): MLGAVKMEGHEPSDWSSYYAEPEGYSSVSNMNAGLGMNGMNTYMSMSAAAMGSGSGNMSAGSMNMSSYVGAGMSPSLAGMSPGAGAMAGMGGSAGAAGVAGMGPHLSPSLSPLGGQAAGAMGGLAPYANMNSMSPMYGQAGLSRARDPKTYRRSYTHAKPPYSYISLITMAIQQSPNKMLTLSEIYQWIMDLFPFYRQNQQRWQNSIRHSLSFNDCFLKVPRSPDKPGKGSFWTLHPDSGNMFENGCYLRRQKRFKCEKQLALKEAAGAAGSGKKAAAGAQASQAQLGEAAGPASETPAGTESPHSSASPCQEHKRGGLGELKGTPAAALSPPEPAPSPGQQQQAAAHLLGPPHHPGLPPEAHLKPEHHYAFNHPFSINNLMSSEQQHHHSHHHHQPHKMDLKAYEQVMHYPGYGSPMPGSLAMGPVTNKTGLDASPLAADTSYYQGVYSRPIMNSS
Summary of the method: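 In transiently transfected human HepG2 cells, promoter-driven reporter mRNA levels after 24 h chemical exposure are determined via RT-PCR with capillary electrophoresis. DMSO serves as baseline for bidirectional fitting.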

[16] = ATG_FoxO_CIS: Attagene CIS-FACTORIAL HepG2 Assay for human Forkhead box O (FoxO) (AID 2282943); conditions: HepG2 Attagene cis-reporter, FoxO element, mRNA; actives raise or lower the signal
Summary of the method: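 HepG2 cells transiently transfected with cis-element-driven reporter units report endogenous FoxO activity. After 24 h chemical exposure, reporter mRNA quantified by RT-PCR, fluorescent labeling, HpaI digestion and capillary electrophoresis; bidirectional fit versus DMSO.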

[17] = ATG_GATA_CIS: Attagene CIS-FACTORIAL HepG2 Assay for human GATA Binding Protein (AID 2282944); conditions: HepG2 GATA cis-element reporter, Attagene multiplex mRNA; actives raise or lower the signal
Summary of the method: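 After transfecting HepG2 cells with multiple cis-regulated reporter units, chemicals are dosed for 24 h; isolated RNA undergoes RT-PCR and fluorescent labeling before capillary electrophoresis, with activity expressed against DMSO.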

[18] = ATG_GLI_CIS: Attagene CIS-FACTORIAL HepG2 Assay for human Zinc Finger Protein GLI1 (AID 2282945); conditions: HepG2, Attagene cis-factorial reporter mRNA, GLI element; actives raise or lower the signal
Summary of the method: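 Transiently transfected HepG2 cells report endogenous transcription factor activity via cis-element-driven reporter units. After 24 h compound exposure, reporter mRNA was measured by RT-PCR with capillary electrophoresis; bidirectional fitting against DMSO baseline.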

[19] = target: Transcription factor E2F1 (Homo sapiens) (UniProt Q01094); experiment: ATG_E2F_CIS: Attagene CIS-FACTORIAL HepG2 Assay for human E2F Transcription Factor 1 (AID 2282935); conditions: HepG2 Attagene cis-reporter, E2F reporter RNA transcripts; actives raise or lower the signal
Transcription factor E2F1 (Homo sapiens), sequence (Q01094 whole entry, looked up): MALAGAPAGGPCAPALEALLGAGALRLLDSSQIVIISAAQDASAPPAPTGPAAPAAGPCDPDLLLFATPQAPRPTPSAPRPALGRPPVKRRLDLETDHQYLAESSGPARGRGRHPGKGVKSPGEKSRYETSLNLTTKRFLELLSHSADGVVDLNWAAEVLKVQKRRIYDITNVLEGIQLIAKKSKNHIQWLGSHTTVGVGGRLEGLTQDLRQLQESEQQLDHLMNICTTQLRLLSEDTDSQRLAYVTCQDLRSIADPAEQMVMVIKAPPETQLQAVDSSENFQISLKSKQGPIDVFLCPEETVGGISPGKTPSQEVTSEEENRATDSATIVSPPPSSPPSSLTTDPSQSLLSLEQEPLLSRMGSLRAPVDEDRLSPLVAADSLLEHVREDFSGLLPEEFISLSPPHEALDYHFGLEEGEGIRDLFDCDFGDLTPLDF
Summary of the method: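 Endogenous E2F1 activity read through cis-promoter reporter units transfected into HepG2. After 24 h compound treatment, reporter mRNA measured by RT-PCR, HpaI digestion and capillary electrophoresis. Bidirectional fit versus DMSO.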

[20] = ATG_ERE_CIS: Attagene CIS-FACTORIAL HepG2 Assay for Estrogen Response Element (ERE) (AID 2282940); conditions: HepG2 ERE cis-reporter, Attagene RNA transcript; actives raise or lower the signal
Summary of the method: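 Fluorescence of capillary-separated, FAM-labelled reporter cDNA fragments indicates reporter mRNA levels in HepG2 cells exposed to chemicals for 24 h. Transient transfection with cis-regulated units; data fitted in both directions against DMSO.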

Measured: AC50

CS(=O)(=O)c1ccc(C2=C(c3ccccc3)C(=O)OC2)cc1
active: [5] 0.0408 µM
not listed: [19] | [20]
inactive: all other assays above

OC[C@H]1O[C@@H](Oc2ccc(O)cc2)[C@H](O)[C@@H](O)[C@@H]1O
not listed: [8] | [11] | [12]
inactive: all other assays above

Nc1ccc(N)c2c1C(=O)c1ccccc1C2=O
active: [1] 3.11 µM | [2] 11.3 µM | [5] 1.59 µM
not listed: [8] | [20]
inactive: all other assays above

CN(C)c1cccc(O)c1
active: [5] 7.57 µM
not listed: [8] | [20]
inactive: all other assays above

OCc1cccc(Oc2ccccc2)c1
not listed: [8] | [20]
inactive: all other assays above

O=C1OC[C@H](Cc2cccc(O)c2)[C@H]1Cc1cccc(O)c1
active: [4] 13.9 µM
not listed: [8] | [20]
inactive: all other assays above

C=C(C)[C@H]1CC=C(C)C(=O)C1
not listed: [9] | [20]
inactive: all other assays above

OCCCCC(O)CO (stereo unspecified)
not listed: [10] | [16] | [19] | [20]
inactive: all other assays above

CCOc1ccc(NC(=O)CC(C)O)cc1 (stereo unspecified)
not listed: [19] | [20]
inactive: all other assays above

CCOc1ccc(NC(=O)CC(C)=O)cc1
not listed: [8] | [15] | [20]
inactive: all other assays above

CCC(C)c1cc([N+](=O)[O-])cc([N+](=O)[O-])c1OC(=O)OC(C)C (stereo unspecified)
active: [2] 49.1 µM | [6] 25.8 µM | [7] 39.7 µM | [8] 100 µM | [10] 100 µM | [12] 26.5 µM | [14] 26.1 µM | [15] 62.6 µM | [16] 164 µM | [17] 24.1 µM | [18] 27.1 µM
inactive: [1] | [3] | [4] | [5] | [9] | [11]

COc1ccc(OC)c(N=Nc2c(O)ccc3ccccc23)c1
active: [5] 0.51 µM
not listed: [12] | [19] | [20]
inactive: all other assays above

CC=Cc1ccc(OCC)c(O)c1
active: [5] 11.3 µM
not listed: [11] | [16] | [19] | [20]
inactive: all other assays above

COCCOCCOCCO
not listed: [8] | [20]
inactive: all other assays above

NC(=S)NNC(N)=S
not listed: [8] | [20]
inactive: all other assays above

O=CN1CCOCC1
not listed: [8]
inactive: all other assays above
